The values below come from article PMC12136788.

The full ranking holds about 24,000 sequences; the median of “enrichment r” is about 0.99, and the highest 2% start at about 3.7. Shown is part of a subset that was picked to be rich in the highest values.

B1: 19477749_19479453_500_CDS_ENSMUSG00000028228_ENSMUST00000029885|mouse|control|control (ssRNA)
RNA: GGGAGUUCUACAGUCCGACGAUCUCUGGCUUCCAUUUCAAACAAUACCACUCUGUUAUCCUUUAUUUCUUCUGCUGAAAUCGUAAUACUCCCUUUCCCUGCAGGUUUGCCAUUUUUGAGCACCAGUGGUCGAGUUAGCUUCUUCAACAGAGGAUUGAGCAUCA
B2: chr2:9572718:9572719:+_ENSG00000119203_ENST00000238112|hu_mus|FALSE|FALSE (ssRNA)
RNA: GGGAGUUCUACAGUCCGACGAUCGACGUGGCCGGCAUGGUAACACCAGAACUUGAUUCCUGCAACUUCCUUAACUUCAUGAAAAUUGAUGGUUUCGAUUUUGUCCAUGCUUUCUUCCAAGUCUGUCUCAGUGUACAGCAUGUCCAACAGAGGAUUGAGCAUCA
B3: chr17:61655871:61655872:+_ENSG00000136485_ENST00000310827|hu_hu|FALSE|FALSE (ssRNA)
RNA: GGGAGUUCUACAGUCCGACGAUCGGUGGGGUAUGGGUGGUCAAAGGUGUUUCUGCAAAUAAACUCUGAACUCUCCUCAUCUAAACCAACAAGCUGAACCUUGUUGUUGUACUCCUCCACGAAGCUGCCCAGCGCCAAGCGAAACAACAGAGGAUUGAGCAUCA
B4: chr5:37680062:37680063:+_ENSMUSG00000029121_ENSMUST00000031004|mus_hu|mus_mus_mus_hu_False|1_18 (ssRNA)
RNA: GGGAGUUCUACAGUCCGACGAUCUUUGGGUGUAGCUGGUACCUCGUACACAGGACCGUCAUACAUGCCCCUGGAAACCCCUUGCAAUCCAAAAACCUUAUUCCUGAUUUUGACGCGCUGGUAGAGAUGCUCCGGGAAUGGCUUCAACAGAGGAUUGAGCAUCA
B5: chr17:45747064:45747065:+_ENSG00000108424_ENST00000290158|hu_hu|hu_hu_hu_mus_True|38_98 (ssRNA)
RNA: GGGAGUUCUACAGUCCGACGAUCGCCCACAGUCCACGCAGCUGUAUCUCGAACAACUACACUGGGGUCUUUCAUUAGUUCUAUUAGGGUGGGCAUAGCCUGUAUAACUAAUGGUUUCAGUUGAUUAGGCUCUGGUCCUUCCAACAACAGAGGAUUGAGCAUCA
B6: chr1:244855233:244855234:+_ENSG00000121644_ENST00000302550|hu_mus|hu_hu_hu_mus_True|98_98 (ssRNA)
RNA: GGGAGUUCUACAGUCCGACGAUCCAUCAGAUGGUAGGCAUUGCCUUUAUACUCUUUCCCCAGUUCUUCUACAAUUUUCUCUAUAUCAUCUUCUAGAAAGUCCGUACUUCCUAGAACAACAGCUUCUUUAAAUUUAAAUGUUUCCAACAGAGGAUUGAGCAUCA
B7: chr3:10015032:10015033:+_ENSMUSG00000027533_ENSMUST00000029046|mus_mus|mus_mus_mus_hu_True|58_58 (ssRNA)
RNA: GGGAGUUCUACAGUCCGACGAUCGUUUUUACCAUCACAAGUGAUGAUACAAUCUGGCUUGGCCAUUGCGCCCAUUUUCCUAAGAGCUAUUCCCACUCCUAGCUCCUUCAUGUAUUCAUCAAAGCCUUUGCUGUCCACCAGGCGCAACAGAGGAUUGAGCAUCA
B8: chr14:102449733:102449734:+_ENSG00000197102_ENST00000360184|hu_mus|FALSE|FALSE (ssRNA)
RNA: GGGAGUUCUACAGUCCGACGAUCCAGCACCUGGAGCUUCUCGUACUCGUCGUCCCACGUCUGGAAGACUUCGAAGCAAGCCACCAUGACCUUUUCAAACUCUUCAUAGGCUACAUGCAUCAACUUCCGAGUGCCCAAGACCUUCAACAGAGGAUUGAGCAUCA
B9: chr7:107985766:107985767:+_ENSMUSG00000029461_ENSMUST00000049053|mus_hu|FALSE|FALSE (ssRNA)
RNA: GGGAGUUCUACAGUCCGACGAUCCCCUAGGUAAAUUUUUGUAAGCAAGGUGCCCACUAGGUAGGAAGGCUGCAUUUAAUGCUAAUUUACUGUAAGGUCUAGGGAAGUCCUUUCCGCUUCUCUGGGCCUCAGUUUCCUCAUCUGCAACAGAGGAUUGAGCAUCA
B10: chr10:57235669:57235670:-_ENSMUSG00000019877_ENSMUST00000020027|mus_hu|FALSE|FALSE (ssRNA)
RNA: GGGAGUUCUACAGUCCGACGAUCAAAUUGUGGAAUACAAUGUCUACACACAGAAUAAGGUUGGGGAAUUAAGCUGAAUUGUUAUAUUCCAUUCACAUUAAUAAAUAUUUUUAAAGAAGAAAUUGUAGAUUUUAAAAGCUUCAUCAACAGAGGAUUGAGCAUCA
B11: chr14:49633609:49633610:-_ENSMUSG00000061244_ENSMUST00000162175|mus_mus|FALSE|FALSE (ssRNA)
RNA: GGGAGUUCUACAGUCCGACGAUCCAUUCAUUUUCUGACACCAACAUUUUCCAGGAUUAUAACAGUCAUGUAGGUUUAUAGAAUUUGAAAUUUAUAAAUUAAAGUAUAGAAUUCAACAUAACAGGGAAAAGAUAAAAAUACAGCCAACAGAGGAUUGAGCAUCA
B12: 98287512_98287632_2604_3pUTR_ENSG00000180543_ENST00000322128|human|control|control (ssRNA)
RNA: GGGAGUUCUACAGUCCGACGAUCUACCUCCCCAGCUGUAUGUAGAAAAAUGUGGUUUUUCAGUUGUUUUCUCUGUGGUACUAUUUAAACAAAAUAAAAAAGAAUAAGGAAAGAAGGAAGGGGAAGGCAGAAGAGGAGGAAAGGCAACAGAGGAUUGAGCAUCA
B13: chr14:57341393:57341394:-_ENSMUSG00000021938_ENSMUST00000022507|mus_hu|FALSE|FALSE (ssRNA)
RNA: GGGAGUUCUACAGUCCGACGAUCCUGAAUAUUCAGAAGCUAUAUGAAAUGUAGCUGGAAAUUCCGAUUUCACAGAACAUCAGUGGUUUAUACAAAUUAAACUCCCAUACCCUCCCACCCCCACAUAUACUACUCUAUCUACCCCAACAGAGGAUUGAGCAUCA
B14: chr14:62153831:62153832:-_ENSMUSG00000021930_ENSMUST00000100496|mus_mus|FALSE|FALSE (ssRNA)
RNA: GGGAGUUCUACAGUCCGACGAUCAUAUUUGUUUAAAUAAGAUUAAAUAAGUUGCCUAGAUCUUUUAAACCAAACCUCAGCAUGGUAUAAUGAAUACAUGGGUUCCUUGGACAACAAUUAGAAGCUCAGUGUUCAGCAUGUGUUCAACAGAGGAUUGAGCAUCA
B15: chr11:130013608:130013609:+_ENSG00000084234_ENST00000528499|hu_hu|motif|central (ssRNA)
RNA: GGGAGUUCUACAGUCCGACGAUCAGCAUGUGUCAGACAAUACAAUGGAAGUGGGGUUUCUGAUUAAUUUAAAAAAGAAAACGGCAUCAAAUAUCUGCAAUAGAUCAUUUUUUUCAUUUAAGGUUUAUAUAUCAUAUAUUGUUACAACAGAGGAUUGAGCAUCA
B16: chr6:30403744:30403745:+_ENSMUSG00000029775_ENSMUST00000068259|mus_mus|motif|central (ssRNA)
RNA: GGGAGUUCUACAGUCCGACGAUCAGGAGAAGGCUAAACACUGAUUAUCUAUGGAUUUCGAUUGUGUGUGCUUUCACCUUGCGGCAGUGGAUAACGAAAGAUCAGUCAUACUUUUAAUCUAGAAAUGUUAAUAUUUUCAUCAUACAACAGAGGAUUGAGCAUCA
B17: 48457567_48458910_1668_CDS_ENSG00000079387_ENST00000551330|human|control|control (ssRNA)
RNA: GGGAGUUCUACAGUCCGACGAUCGAGAACUUCAUCCUGAUUCCCAUUACGAAAUACAUUCUUUAUUUCUUUCUCCAUUUCCUCUGUAAUUUCAGGAAAUUCAUCUUCACUAUCAGUUAAUUUAUGACCUUUUUUUUGUGUUUCCAACAGAGGAUUGAGCAUCA
B18: chr17:64801638:64801639:+_ENSG00000154229_ENST00000413366|hu_mus|hu_hu_hu_mus_False|28_38 (ssRNA)
RNA: GGGAGUUCUACAGUCCGACGAUCUAUAUAUAUAUAUACAUAUGUACACAUAUAUAGUAAAACCCUAGUUAAACGUGUAAAGUAGCCAUUCAUUUUUGAAAUUUUAUCUACAUUUAAAAAUUAAUAUAUCUGAUAGAGUGCCAGCAACAGAGGAUUGAGCAUCA
B19: chr4:140213729:140213730:-_ENSG00000109390_ENST00000265500|hu_mus|FALSE|FALSE (ssRNA)
RNA: GGGAGUUCUACAGUCCGACGAUCGAAGCUGACUGUAUUAUUUCCAAAGUUUAUUCCAAUCCAUUUCUUCUUUUAUACUCCAAAACAUCUUCAUUGUGUGUUUGGAUGAGCUACAAGAUAAUGGUUAAAAUUAGAAAUGUGAGCCAACAGAGGAUUGAGCAUCA
B20: chr16:35696996:35696997:-_ENSMUSG00000022848_ENSMUST00000023554|mus_mus|FALSE|FALSE (ssRNA)
RNA: GGGAGUUCUACAGUCCGACGAUCAAGACGGGUCCAGGAGCCAUGCAAUGAGUAUGUUUUUGUUUUUGUUUUUUUUAAAAAUCCAUUAUUUAUAGAAAGAAAUAGGUAUUGGCAAAAAUCUGUCCAAUCAAAUACAAUGACUUCCAACAGAGGAUUGAGCAUCA
B21: chr4:136876768:136876769:-_ENSMUSG00000006699_ENSMUST00000051477|mus_mus|FALSE|FALSE (ssRNA)
RNA: GGGAGUUCUACAGUCCGACGAUCAAACAACAAACGUUUGUGGGGAUUUUUGUUUUUUUUUUUAAACAAAGAAAACAAAAACUAGCACUCAUUGCUUUUCAGACAAUACAUAAUUAUUCAAAAUUAACUAUUACUGGAAGGGCACAACAGAGGAUUGAGCAUCA

The experiment concerns the target T1, UNK ZnF1-3 (human, UniProt Q9C0B0 31-174).
T1 sequence: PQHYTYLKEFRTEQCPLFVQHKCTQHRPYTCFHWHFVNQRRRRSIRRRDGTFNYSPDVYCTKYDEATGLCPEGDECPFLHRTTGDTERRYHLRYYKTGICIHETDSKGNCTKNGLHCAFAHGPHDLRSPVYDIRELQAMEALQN
The experiment can be described thus: nsRBNS (natural sequence RNA bind-n-seq); RBNS binding buffer (assumed for nsRBNS): 25 mM Tris pH 7.5, 150 mM KCl, 3 mM MgCl2, 0.01% Triton X-100, 500 ug/ml BSA, 20 U/ml SUPERase-In, 4 C; UNK is unkempt and MSI1 is Musashi-1; names of the RNAs are library labels; protein concentration not given here; high values mean tight binding.
For the molecule B1, the binding signal is 0.645 enrichment R.
B2 gave a binding signal of 0.798 enrichment R.
The molecule B3 returned a binding signal of 1.21 enrichment R.
Take B4: the binding signal came out at 0.867 enrichment R.
With B5 the figure was 0.573 enrichment R; with B6, 1.59 enrichment R.
B7 showed a binding signal of 0.594 enrichment R.
In the case of B8, the binding signal was 1.2 enrichment R.
B9 returned a binding signal of 0.876 enrichment R.
On to B10, for which the binding signal turned out to be 6.49 enrichment R.
Under B11 stands 5.9 enrichment R.
Molecule B12 returned a binding signal of 3.05 enrichment R.
The molecule B13 displayed a binding signal of 4.65 enrichment R.
Regarding B14, the binding signal stood at 0.982 enrichment R.
Under B15 stands 5.2 enrichment R; under B16, 0.934 enrichment R; under B17, 0.373 enrichment R.
With B18 the figure was 2.54 enrichment R; with B19, 1.21 enrichment R; with B20, 2.16 enrichment R.
For the molecule B21, the binding signal was found to be 0.695 enrichment R.
